# Active and inactive are the calls of the source. Rule for the calls: active = hit-call score of the fitted dose curve at least 0.9, where 1 is the maximum; inactive = score below 0.9.
# Legend:
# Conditions in all cases: mRNA level, 48 h; actives raise or lower the signal
# [1] = read-out: Apolipoprotein A-V (APOA5) gene, APOA5 (gene 116519); experiment: LTEA_HepaRG_APOA5: Life Technologies and Expression Analysis (LTEA) Assay for Apolipoprotein A-V (APOA5) gene using HepaRG (AID 2283474)
# Outline: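 Concentration-response of APOA5 expression in HepaRG: eight half-log doses to 100 uM, 48 h, qRT-PCR normalized to ACTB/GAPDH/POLR2A, bidirectional fitting with 0.5% DMSO as baseline.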
# [2] = read-out: Apoptosis regulator Bcl-2 (Homo sapiens) (UniProt P10415); experiment: LTEA_HepaRG_BCL2: Life Technologies and Expression Analysis (LTEA) Assay for Bcl-2 gene using HepaRG (AID 2283475);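 note: BCL2 transcript by TaqMan qRT-PCR normalised to ACTB GAPDH and POLR2A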
# Outline: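 Plated human HepaRG cells are exposed to test chemicals for 48 h across eight concentrations from 100 uM downward in half-log steps (0.5% DMSO). BCL2 expression is then measured by qRT-PCR with housekeeping normalisation and fitted bidirectionally against vehicle.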
# [3] = read-out: Bcl-2 (BID) gene, BID (gene 637); experiment: LTEA_HepaRG_BID: Life Technologies and Expression Analysis (LTEA) Assay for Bcl-2 (BID) gene using HepaRG (AID 2283476)
# Outline: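 Cells are plated, cultured 48 h, switched to serum-free induction medium, then dosed 48 h (100 uM top, half-log steps, 0.5% DMSO). RNA is isolated and BID expression read by qRT-PCR.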
# [4] = read-out: Caspase-3 (Homo sapiens) (UniProt P42574); experiment: LTEA_HepaRG_CASP3: Life Technologies and Expression Analysis (LTEA) Assay for cysteine-aspartic acid protease (CASP3) using HepaRG (AID 2283477)
# Outline: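 Transcript-level assay: CASP3 mRNA in human HepaRG after 48 h treatment, eight half-log concentrations from 100 uM in 0.5% DMSO, quantified by qRT-PCR.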
# [5] = read-out: Cytochrome P450 (CYP24A1), CYP24A1 (gene 1591); experiment: LTEA_HepaRG_CYP24A1: Life Technologies and Expression Analysis (LTEA) Assay for Cytochrome P450 (CYP24A1) using HepaRG (AID 2283478)
# Outline: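 Gene expression of CYP24A1 by TaqMan qRT-PCR in HepaRG after 48 h treatment, highest concentration 100 uM; activity fitted in both directions relative to DMSO vehicle.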
# [6] = read-out: Cytochrome P450 (CYP1A2), CYP1A2 (gene 1544); experiment: LTEA_HepaRG_CYP1A2: Life Technologies and Expression Analysis (LTEA) Assay for Cytochrome P450 (CYP1A2) using HepaRG (AID 2283479);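 for AC50: TaqMan qRT-PCR transcript level normalized to ACTB GAPDH and POLR2A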
# Outline: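 In duplicate wells, HepaRG cultures maintained in 0.5% DMSO were treated 48 h across an 8-point, half-log series topping at 100 uM; phenobarbital (1 mM) served as induction control. Expression was read by qRT-PCR.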
# [7] = read-out: cysteine-aspartic acid protease (CASP8), CASP8 (gene 841); experiment: LTEA_HepaRG_CASP8: Life Technologies and Expression Analysis (LTEA) Assay for cysteine-aspartic acid protease (CASP8) using HepaRG (AID 2283480)
# Outline: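 Concentration-response in duplicate up to 100 uM (half-log steps, 0.5% DMSO) on differentiated HepaRG cultures for 48 h. Expression change of CASP8 mRNA is determined by TaqMan qRT-PCR with housekeeping-gene normalization.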
# [8] = read-out: Cytochrome P450 (CYP2B6), CYP2B6 (gene 1555); experiment: LTEA_HepaRG_CYP2B6: Life Technologies and Expression Analysis (LTEA) Assay for Cytochrome P450 (CYP2B6) using HepaRG (AID 2283481)
# Outline: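 Human HepaRG, 48 h dosing, 0.5% DMSO vehicle, top dose 100 uM. CYP2B6 transcript by qRT-PCR, housekeeping-normalized, bidirectional curve fit.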
# [9] = read-out: Cytochrome P450 2C19 (Homo sapiens) (UniProt P33261); experiment: LTEA_HepaRG_CYP2C19: Life Technologies and Expression Analysis (LTEA) Assay for CYP2C19 using HepaRG (AID 2283482)
# Outline: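 Endpoint: CYP2C19 mRNA change, bidirectional fit vs 0.5% DMSO. Cells: HepaRG, 48 h exposure, eight-point series topping at 100 uM. Quantitation: qRT-PCR normalized to ACTB, GAPDH, POLR2A.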
# [10] = read-out: CYP2C9 (gene 1559); experiment: LTEA_HepaRG_CYP2C9: Life Technologies and Expression Analysis (LTEA) Assay for CYP2C9 using HepaRG (AID 2283484)
# Outline: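 Eight-point concentration-response (highest 100 uM, half-log dilutions) in HepaRG cells for 48 h; CYP2C9 expression by qRT-PCR normalized to ACTB, GAPDH, POLR2A. Bidirectional fit, DMSO baseline.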
# [11] = read-out: CYP2E1 (gene 1571); experiment: LTEA_HepaRG_CYP2E1: Life Technologies and Expression Analysis (LTEA) Assay for CYP2E1 using HepaRG (AID 2283485)
# Outline: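 Readout is qRT-PCR of CYP2E1 mRNA, normalized to three housekeeping genes and fitted bidirectionally against 0.5% DMSO. HepaRG cells were dosed 48 h at eight concentrations, highest 100 uM with half-log dilutions.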
# [12] = read-out: CYP4A11 (gene 1579); experiment: LTEA_HepaRG_CYP4A11: Life Technologies and Expression Analysis (LTEA) Assay for CYP4A11 using HepaRG (AID 2283486)
# Outline: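 Human hepatic HepaRG cultures receive duplicate 48 h exposures across a concentration-response series topping at 100 uM. Expression changes in CYP4A11 are measured by qRT-PCR relative to DMSO controls.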
# [13] = read-out: Cytochrome P450 3A4 (Homo sapiens) (UniProt P08684); experiment: LTEA_HepaRG_CYP3A4: Life Technologies and Expression Analysis (LTEA) Assay for CYP3A4 using HepaRG (AID 2283487)
# Outline: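 HepaRG, 48 h exposure, 8-pt CRC from 100 uM (half-log), 0.5% DMSO, duplicates; serum-free induction medium. Readout: CYP3A4 mRNA, qRT-PCR, ACTB/GAPDH/POLR2A normalization. Bidirectional fit vs DMSO.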
# [14] = read-out: DNA damage-inducible transcript 3 (DDIT3), DDIT3 (gene 1649); experiment: LTEA_HepaRG_DDIT3: Life Technologies and Expression Analysis (LTEA) Assay for DNA damage-inducible transcript 3 (DDIT3) using HepaRG (AID 2283488)
# Outline: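 Cells are human HepaRG liver cells treated for 48 h with eight half-log concentrations up to 100 uM in 0.5% DMSO. Transcript levels come from qRT-PCR normalized to three housekeeping genes, with activity fitted in both directions relative to vehicle.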
# [15] = read-out: Pro-epidermal growth factor (Homo sapiens) (UniProt P01133); experiment: LTEA_HepaRG_EGF: Life Technologies and Expression Analysis (LTEA) Assay for Epidermal growth factor (EGF) using HepaRG (AID 2283489)
# Outline: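 Concentration-response mRNA assay: HepaRG cells dosed 48 h (max 100 uM, 0.5% DMSO), EGF measured by qRT-PCR and normalized to ACTB/GAPDH/POLR2A.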
# [16] = read-out: Ezrin (EZR), EZR (gene 7430); experiment: LTEA_HepaRG_EZR: Life Technologies and Expression Analysis (LTEA) Assay for Ezrin (EZR) using HepaRG (AID 2283491)
# Outline: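 Read-out is EZR transcript level by qRT-PCR, normalized to three housekeeping genes and fitted bidirectionally against the DMSO control. Human HepaRG cells received test chemicals for 48 h at eight half-log concentrations up to 100 uM in 0.5% DMSO.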
# [17] = read-out: Cytochrome P450 3A7 (Homo sapiens) (UniProt P24462); experiment: LTEA_HepaRG_CYP3A7: Life Technologies and Expression Analysis (LTEA) Assay for CYP3A7 using HepaRG (AID 2283492)
# Outline: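 qRT-PCR of CYP3A7 in HepaRG lysates after 48 h treatment; concentration-response (8 points, max 100 uM) analysed bidirectionally relative to 0.5% DMSO controls.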
# [18] = read-out: CYP3A5 (gene 1577); experiment: LTEA_HepaRG_CYP3A5: Life Technologies and Expression Analysis (LTEA) Assay for CYP3A5 using HepaRG (AID 2283493)
# Outline: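 Human HepaRG hepatic cells receive 48 h chemical treatment at eight concentrations (half-log steps from 100 uM) in 0.5% DMSO. Expression of CYP3A5 is quantified by Fluidigm qRT-PCR and normalized to three reference genes.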
# [19] = read-out: Early growth response protein 1 (EGR1) transcription factor, EGR1 (gene 1958); experiment: LTEA_HepaRG_EGR1: Life Technologies and Expression Analysis (LTEA) Assay for Early growth response protein 1 (EGR1) transcription factor using HepaRG (AID 2283490)
# Outline: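 EGR1 expression change in human HepaRG after 48 h chemical exposure, assessed by housekeeping-normalized qRT-PCR; concentration-response up to 100 uM, fitted in both directions against DMSO controls.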
# [20] = read-out: CYP2C8 (gene 1558); experiment: LTEA_HepaRG_CYP2C8: Life Technologies and Expression Analysis (LTEA) Assay for CYP2C8 using HepaRG (AID 2283483)
# Outline: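 This is a transcriptional endpoint in HepaRG cultures: 48 h exposure, highest concentration 100 uM. CYP2C8 mRNA is quantified by TaqMan qRT-PCR.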
# Sequence of Cytochrome P450 3A4 (Homo sapiens) (P08684 whole entry, looked up): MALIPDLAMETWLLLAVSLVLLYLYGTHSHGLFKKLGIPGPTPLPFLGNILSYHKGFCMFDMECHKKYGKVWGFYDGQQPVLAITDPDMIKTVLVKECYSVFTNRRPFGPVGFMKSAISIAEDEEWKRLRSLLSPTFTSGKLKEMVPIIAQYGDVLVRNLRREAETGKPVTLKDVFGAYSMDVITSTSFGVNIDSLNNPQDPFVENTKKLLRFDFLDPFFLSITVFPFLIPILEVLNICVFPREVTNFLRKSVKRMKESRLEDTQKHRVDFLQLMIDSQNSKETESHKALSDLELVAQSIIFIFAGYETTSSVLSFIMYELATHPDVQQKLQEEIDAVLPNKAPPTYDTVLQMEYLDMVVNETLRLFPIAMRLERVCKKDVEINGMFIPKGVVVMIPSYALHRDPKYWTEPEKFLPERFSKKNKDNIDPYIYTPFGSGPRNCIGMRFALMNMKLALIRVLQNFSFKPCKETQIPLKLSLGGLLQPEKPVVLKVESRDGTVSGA
# Sequence of Cytochrome P450 2C19 (Homo sapiens) (P33261 whole entry, looked up): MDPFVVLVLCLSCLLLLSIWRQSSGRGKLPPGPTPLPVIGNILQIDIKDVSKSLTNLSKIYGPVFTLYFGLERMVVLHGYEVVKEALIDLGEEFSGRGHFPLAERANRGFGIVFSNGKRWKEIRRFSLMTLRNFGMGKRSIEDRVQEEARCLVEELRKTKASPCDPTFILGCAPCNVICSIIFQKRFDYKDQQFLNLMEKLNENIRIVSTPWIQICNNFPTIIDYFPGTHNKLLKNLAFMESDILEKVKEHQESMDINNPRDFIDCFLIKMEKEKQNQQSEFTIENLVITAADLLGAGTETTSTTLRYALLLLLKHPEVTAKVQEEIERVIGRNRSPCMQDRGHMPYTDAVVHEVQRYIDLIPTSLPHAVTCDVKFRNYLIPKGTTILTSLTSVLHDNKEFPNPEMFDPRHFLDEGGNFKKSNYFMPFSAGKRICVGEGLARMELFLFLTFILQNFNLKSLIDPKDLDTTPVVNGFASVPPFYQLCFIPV
# Sequence of Caspase-3 (Homo sapiens) (P42574 whole entry, looked up): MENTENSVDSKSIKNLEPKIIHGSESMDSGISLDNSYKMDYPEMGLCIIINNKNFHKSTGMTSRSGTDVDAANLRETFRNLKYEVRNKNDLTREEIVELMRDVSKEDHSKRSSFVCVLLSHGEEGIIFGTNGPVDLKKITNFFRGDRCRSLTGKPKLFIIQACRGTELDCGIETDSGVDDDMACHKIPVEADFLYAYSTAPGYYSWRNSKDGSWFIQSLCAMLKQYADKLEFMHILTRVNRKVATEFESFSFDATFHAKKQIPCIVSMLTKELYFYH
# Sequence of Cytochrome P450 3A7 (Homo sapiens) (P24462 whole entry, looked up): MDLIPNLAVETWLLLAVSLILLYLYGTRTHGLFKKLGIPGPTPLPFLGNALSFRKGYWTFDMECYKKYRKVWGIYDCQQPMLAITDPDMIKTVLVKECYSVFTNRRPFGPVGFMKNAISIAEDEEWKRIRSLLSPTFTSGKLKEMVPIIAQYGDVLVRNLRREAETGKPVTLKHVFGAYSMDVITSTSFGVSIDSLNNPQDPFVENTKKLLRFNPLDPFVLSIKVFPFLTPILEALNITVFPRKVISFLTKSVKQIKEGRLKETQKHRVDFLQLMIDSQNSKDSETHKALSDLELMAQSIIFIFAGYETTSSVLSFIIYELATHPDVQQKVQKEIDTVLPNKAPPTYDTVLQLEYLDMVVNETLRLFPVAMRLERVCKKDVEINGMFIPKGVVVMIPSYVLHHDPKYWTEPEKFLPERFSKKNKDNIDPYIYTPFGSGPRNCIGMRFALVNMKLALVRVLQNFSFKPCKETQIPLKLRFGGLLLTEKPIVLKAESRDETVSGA
# Sequence of Apoptosis regulator Bcl-2 (Homo sapiens) (P10415 whole entry, looked up): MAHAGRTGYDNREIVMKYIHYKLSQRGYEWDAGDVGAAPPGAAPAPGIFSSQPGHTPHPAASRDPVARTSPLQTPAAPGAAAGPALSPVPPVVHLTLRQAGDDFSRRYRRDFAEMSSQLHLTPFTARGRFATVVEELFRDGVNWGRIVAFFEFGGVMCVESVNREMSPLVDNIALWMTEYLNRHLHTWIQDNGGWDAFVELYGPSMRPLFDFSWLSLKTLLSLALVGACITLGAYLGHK
smiles,measurement,setting,value
CC(C)[C@H](C(=O)O[C@H](C#N)c1cccc(Oc2ccccc2)c1)c1ccc(Cl)cc1,outcome,[1],inactive
same,outcome,[2],inactive
same,outcome,[3],inactive
same,outcome,[4],inactive
same,outcome,[5],inactive
same,AC50,[6],37.3 µM (active)
same,outcome,[7],inactive
same,AC50,[8],20.8 µM (active)
same,AC50,[9],34.2 µM (active)
same,outcome,[10],inactive
same,AC50,[11],50 µM (active)
same,outcome,[12],inactive
same,AC50,[13],10.5 µM (active)
same,outcome,[14],inactive
same,outcome,[15],inactive
same,outcome,[16],inactive
same,outcome,[17],inactive
same,outcome,[18],inactive
CCOC(=O)COc1cc(-c2nn(C)c(OC(F)F)c2Cl)c(F)cc1Cl,outcome,[1],inactive
same,outcome,[2],inactive
same,outcome,[3],inactive
same,outcome,[4],inactive
same,outcome,[5],inactive
same,outcome,[6],inactive
same,outcome,[7],inactive
same,AC50,[8],63.5 µM (active)
same,AC50,[9],50 µM (active)
same,outcome,[10],inactive
same,AC50,[11],16.3 µM (active)
same,outcome,[12],inactive
same,AC50,[13],22.8 µM (active)
same,outcome,[14],inactive
same,outcome,[15],inactive
same,outcome,[19],inactive
same,outcome,[16],inactive
same,AC50,[17],30.1 µM (active)
same,outcome,[18],inactive
CN1COCN(Cc2cnc(Cl)s2)C1=N[N+](=O)[O-],outcome,[1],inactive
same,outcome,[2],inactive
same,outcome,[3],inactive
same,outcome,[4],inactive
same,outcome,[5],inactive
same,outcome,[6],inactive
same,outcome,[7],inactive
same,AC50,[8],50 µM (active)
same,outcome,[20],inactive
same,outcome,[10],inactive
same,outcome,[11],inactive
same,outcome,[12],inactive
same,AC50,[13],38.8 µM (active)
same,outcome,[14],inactive
same,outcome,[15],inactive
same,outcome,[19],inactive
same,outcome,[16],inactive
same,outcome,[17],inactive
same,outcome,[18],inactive
CCc1cccc(CC)c1N(COC)C(=O)CCl,outcome,[1],inactive
same,outcome,[2],inactive
same,outcome,[3],inactive
same,outcome,[4],inactive
same,outcome,[5],inactive
same,outcome,[6],inactive
same,outcome,[7],inactive
same,AC50,[8],50 µM (active)
same,outcome,[9],inactive
same,outcome,[10],inactive
same,outcome,[11],inactive
same,outcome,[12],inactive
same,outcome,[13],inactive
same,outcome,[14],inactive
same,outcome,[15],inactive
same,outcome,[16],inactive
same,outcome,[17],inactive
same,outcome,[18],inactive
COP(=O)(OC)OC(Br)C(Cl)(Cl)Br (stereo unspecified),outcome,[1],inactive
same,outcome,[2],inactive
same,outcome,[3],inactive
same,outcome,[4],inactive
same,outcome,[5],inactive
same,AC50,[6],26.3 µM (active)
same,outcome,[7],inactive
same,AC50,[8],2.45 µM (active)
same,outcome,[10],inactive
same,outcome,[11],inactive
same,outcome,[12],inactive
same,outcome,[13],inactive
same,outcome,[14],inactive
same,outcome,[15],inactive
same,outcome,[19],inactive
same,outcome,[16],inactive
same,outcome,[17],inactive
same,outcome,[18],inactive
CC(C)N(C(=O)SCC(Cl)=C(Cl)Cl)C(C)C,outcome,[1],inactive
same,outcome,[2],inactive
same,outcome,[3],inactive
same,outcome,[4],inactive
same,outcome,[5],inactive
same,AC50,[6],73.5 µM (active)
same,outcome,[8],inactive
same,outcome,[9],inactive
same,outcome,[10],inactive
same,outcome,[12],inactive
same,outcome,[13],inactive
same,outcome,[14],inactive
same,outcome,[15],inactive
same,outcome,[19],inactive
same,outcome,[16],inactive
same,outcome,[17],inactive
same,outcome,[18],inactive
Nc1c(Cl)cc([N+](=O)[O-])cc1Cl,AC50,[1],68.5 µM (active)
same,AC50,[2],50 µM (active)
same,AC50,[3],83.3 µM (active)
same,AC50,[4],17.3 µM (active)
same,outcome,[5],inactive
same,AC50,[6],13 µM (active)
same,AC50,[7],50 µM (active)
same,AC50,[8],11.8 µM (active)
same,AC50,[10],63.8 µM (active)
same,AC50,[11],40.4 µM (active)
same,AC50,[12],67.4 µM (active)
same,AC50,[13],11.5 µM (active)
same,AC50,[14],35.1 µM (active)
same,outcome,[15],inactive
same,AC50,[16],50 µM (active)
same,AC50,[17],84.2 µM (active)
same,AC50,[18],27.5 µM (active)

# Source: PubChem BioAssay (EPA / NIEHS)
